# SMARCA2 activ – SMARCA2 function activation, primary screen | 370,000 compounds, 1% hits | MG213 cells, MMTV-luciferase reporter, dexamethasone, overnight | activation, % at 9.1 µM; in the data active means activation above about 7.8%;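 further: 0% = vehicle wells and 100% = reference activator wells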
# dFosB act – activators of mouse delta FosB homodimer | P13346 | purified delta FosB, TAMRA-CDK5 oligo fluorescence polarization; percent of positive-control signal above neutral wells | activation, % at 25 µM | 340,000 compounds, 0.99% hits | AID 493131;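 active means mean activation above about 17%, with every replicate also reaching it, limit read from the data, passing the limit was not always enough; inconclusive means only one of the two conditions met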
# Rtt109 HAT inh – inhibitors of Candida albicans Rtt109/Vps75 histone acetyltransferase | purified Rtt109/Vps75, ThioGlo CoA-SH fluorescence, 4 h | inhibition, % at 34.9 µM | 330,000 compounds, 0.16% hits;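 active means inhibition of at least 50% in every replicate; inconclusive means best replicate reaches 50% inhibition but some replicates fall short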
# Target sequence (Q5AAJ8 whole entry, looked up): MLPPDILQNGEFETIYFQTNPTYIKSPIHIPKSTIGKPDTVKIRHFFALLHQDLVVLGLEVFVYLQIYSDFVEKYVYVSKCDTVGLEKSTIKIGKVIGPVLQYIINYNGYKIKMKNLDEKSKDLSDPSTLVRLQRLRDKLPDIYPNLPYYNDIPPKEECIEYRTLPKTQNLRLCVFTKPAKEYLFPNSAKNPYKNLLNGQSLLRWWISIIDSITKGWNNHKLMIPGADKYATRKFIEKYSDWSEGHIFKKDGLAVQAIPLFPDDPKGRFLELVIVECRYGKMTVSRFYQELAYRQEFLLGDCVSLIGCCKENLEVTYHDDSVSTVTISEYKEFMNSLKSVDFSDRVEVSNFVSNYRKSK
# CDK5 inh – blocks human CDK5/p35 kinase activity; Q00535+Q15078; 330,000 compounds, 0.01% hits; Recombinant CDK5/p35, ADP-Glo luminescence, 60 min; inhibition, % at 10 µM;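 active means highest replicate inhibition of at least 50% and at least 75% of replicates reaching 50%; inconclusive means only one of the two criteria met; inactive means both criteria failed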;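 further: plate controls were DMSO neutral control for no effect and GW8510 at 10 µM for full effect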
# Dyrk1A ADPGlo – inhibitors of rat Dyrk1A kinase; 310,000 compounds, 0.43% hits; Q63470; ADP-Glo luminescence, NFATc1 peptide; inhibition, % at 12.5 µM; in the data active means inhibition above about 50%;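 further: plate controls were vehicle with enzyme for no effect and no enzyme for full effect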
# esBAF inh – blocks esBAF chromatin remodeling in mouse ES cells; Bmi1-luciferase knock-in reporter, 24 h; 100% = twice the neutral-well signal; reporter increase, % at 12.5 µM; 350,000 compounds, 2% hits; in the data active means activation above about 40%; inconclusive means no clear call, values can overlap the other calls;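 further: 0% = median of the plate's neutral control wells and 100% = double that signal; a rise in the Bmi1 reporter signal indicates esBAF inhibition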
# * marks the source's active call; other numbers are inactive results; ? = inconclusive; . = no result shown. Rows were chosen to be rich in hits. Some 3.2% of all compounds tested hit in one or more screens of this group.
SMILES,SMARCA2 activ,dFosB act,Rtt109 HAT inh,CDK5 inh,Dyrk1A ADPGlo,esBAF inh
CCOC(=O)N1CCN(c2ccc(C(F)(F)F)cn2)CC1,7.9*,-2.0,-4.4,.,0.9,0.1
CO[C@@H]1CN(C)C(=O)c2ccc(NC(=O)C3CC3)cc2OC[C@H](C)N(Cc2cccnc2)C[C@@H]1C,.,.,.,.,.,26.7
COc1ccc(C(=O)c2ccc(Br)cc2)cc1,0.2,-3.7,0.8,-0.9,-4.6,55.1*
CCOC(=O)c1ccc(Nc2nc(C)cc(C)n2)cc1,-2.7,-6.3,-10.6,1.5,-3.4,38.6
S=c1[nH]c(-c2ccccc2)cn1/N=C/c1ccncc1,-1.9,-2.8,5.0,12.7,43.5,16.0
O=C(Nc1ccc2oc(-c3ccccc3)nc2c1)c1ccccc1F,2.0,-2.1,-29.1,-1.2,-0.3,51.3*
CCOC(=O)C1(Cc2cccc(OC)c2)CCCN(C(=O)c2cc(C)on2)C1 (centres undefined),0.6,-5.3,2.8,0.0,-9.5,48.4*
C[C@@H]1CN([C@H](C)CO)C(=O)c2cccc(NS(=O)(=O)c3ccc(F)cc3)c2O[C@@H]1CN(C)CC1CC1,.,.,.,.,.,5.5
O=[N+]([O-])c1ccccc1/C=N/OCc1ccccc1,5.4,2.9,2.8,-0.6,-2.2,64.6*
CCNc1nc(C#N)nc2c1ncn2-c1cc(F)cc(F)c1,0.6,-18.4,3.6,-5.7,5.3,-0.3
CCOC(=O)c1c(N2C(=O)C=CC2=O)sc(C)c1C,.,-12.8,69.1*,2.9,-4.9,-3.1
COCCNC(=O)C[C@@H]1CC[C@@H]2[C@H](COc3ccc(NC(=O)C4CCOCC4)cc3C(=O)N2C)O1,.,.,.,.,.,-7.8
C[C@@H]1CN([C@@H](C)CO)C(=O)c2cccc(NC(=O)c3nc4ccccc4s3)c2O[C@@H]1CN(C)C(=O)NC1CCCCC1,.,.,.,.,.,1.5
CC(C)Sc1nnc(Nc2ccccc2)s1,5.0,-1.5,-4.7,0.7,-0.7,43.0*
O=C(CC1CC1)N1CC[C@@H]2[C@H]1c1cc(-c3ccccc3)ccc1N[C@@H]2CO,.,.,.,.,.,-0.5
Clc1cccc(CNc2ccn3nc(-c4cccs4)cc3n2)c1,2.0,.,.,.,.,58.6*
O=C(Nc1ccccc1)NC1CCCCC1,0.4,-4.2,5.3,1.7,9.1,46.1*
O=C(Nc1cccc(/C=C/c2ccccn2)c1)c1ccc(-n2cncn2)c([N+](=O)[O-])c1,0.0,-7.0,-7.1,1.1,-3.8,44.5*
CC(OC(=O)c1ccc(NC(=O)CC#N)cc1)C(=O)NC(=O)NC1CCCCC1 (centres undefined),-2.4,58.2*,-12.3,-1.7,-0.8,1.6
O=C(NC(=O)N1CCN(c2ccccc2)CC1)c1ccc(Cl)cc1,6.1,1.9,-2.1,-0.3,2.2,49.5*
Cc1cc(C(=O)COC(=O)c2ccc(NC(=O)CC#N)cc2)c(C)n1CC(F)(F)F,0.3,.,.,.,.,61.9*
Cc1ccsc1/C=N/N1CCN(c2ccccn2)CC1,2.6,-4.9,-5.8,0.8,.,.
COCC#Cc1ccc2c(c1)O[C@@H](CN(C)C(=O)NC(C)C)[C@H](C)CN([C@@H](C)CO)S2(=O)=O,.,.,.,.,.,1.4
Nc1c(C(=O)Nc2ccc3c(c2)OCCO3)nnn1Cc1cccc(Br)c1,4.2,3.0,-12.1,2.2,3.9,55.0*
COc1ccc(/C(=N/Nc2ncnc3ccccc23)C(=O)O)cc1,3.9,0.8,-5.2,1.1,6.2,58.8*
SMILES,SMARCA2 activ,dFosB act,Rtt109 HAT inh,CDK5 inh,Dyrk1A ADPGlo,esBAF inh
Cc1ccccc1/C(N)=N/OC(=O)c1ccc(F)cc1,1.8,-8.6,.,-0.4,-4.3,48.5*
CN1C[C@H]2[C@@H](c3ccccc31)[C@H](CO)N2C(=O)CN1CCOCC1,.,.,.,.,.,-7.6
Cc1ccc(S(=O)(=O)Nc2ccc3c(c2)C(=O)N([C@@H](C)CO)C[C@@H](C)[C@H](CN(C)C(=O)c2ccncc2)OCCCC[C@@H](C)O3)cc1,.,.,.,.,.,3.3
Cc1ccccc1C(=O)NCCNC(=O)c1ccco1,2.3,3.3,50.6*,-3.2,-5.3,-10.3
Cn1nnnc1Sc1ncnc2scc(-c3ccccc3)c12,-4.7,-6.2,1.2,-0.1,1.8,.
CCOC(=O)Cc1c(C)nc2c(-c3ccc(Cl)cc3)cnn2c1C,1.9,-0.5,-1.1,-2.4,1.6,3.5
CN(C)c1ccc(C(O)c2cc3ccccc3s2)cc1 (centres undefined),-1.4,-9.7,-0.9,-0.7,2.5,52.0*
O=C(CNC(=O)c1cccs1)N/N=C/c1ccccc1[N+](=O)[O-],0.1,1.5,-11.7,-0.5,-0.7,59.9*
CC(=O)Nc1c(-c2ccc3ccccc3c2)nc2ccccn12,6.5,-0.1,4.3,3.5,4.8,56.9*
C[C@@H]1CN([C@H](C)CO)C(=O)c2cc(NC(=O)C3CCCCC3)ccc2O[C@H]1CN(C)C(=O)NC1CCCCC1,.,.,.,.,.,2.3
CC(C)Oc1ccc(C(=O)NC2CCCCC2)cc1,6.7,1.7,-1.9,2.8,-2.0,50.0*
C[C@@H]1CN([C@H](C)CO)C(=O)c2cc(NS(C)(=O)=O)ccc2O[C@@H](C)CCCCO[C@H]1CN(C)S(=O)(=O)c1ccc(F)cc1,.,.,.,.,.,0.1
CO[C@@H]1CN(C)C(=O)c2ccc(NC(=O)Nc3ccc(Cl)cc3)cc2OC[C@H](C)N(C(=O)Nc2c(C)noc2C)C[C@H]1C,.,.,.,.,.,2.7
C/C(=N\NC(=O)c1ccc(O)cc1)c1cccc(NC(=O)c2ccc(Cl)cc2)c1,-0.6,11.2,6.5,-3.6,6.4,52.5*
C[C@@H]1CN([C@H](C)CO)C(=O)Cc2cc(NC(=O)Cc3ccccc3)ccc2O[C@H]1CN(C)Cc1ccc(Cl)c(Cl)c1,.,.,.,.,.,-2.8
Cc1ccnc(Nc2nc(-c3ccc(Cl)cc3)cs2)c1,1.0,-11.6,-0.8,0.0,-8.5,66.9*
O=[N+]([O-])c1ccc(C=NN2CCCCCC2)cc1,-1.8,1.5,-3.5,-1.4,-4.3,69.2*
Cc1nc2ccccn2c1C(=O)NN,0.4,4.3,-4.7,1.0,-2.3,.
CCc1cc(C(=O)COc2ccc(F)cc2)c(O)cc1O,6.5,-3.3,1.7,-1.9,8.0,.
CN1c2ccc(-c3cccc(F)c3)cc2[C@@H]2[C@@H](CCN2C(=O)C2CCCC2)[C@@H]1CO,.,.,.,.,.,2.0
O=C(NC1CCCCC1)N(c1ccccc1)c1nnc(-c2cccc([N+](=O)[O-])c2)s1,3.2,.,.,.,.,66.0*
C=CCNC(=O)C1CCN(c2nc(C)cc(-c3ccccc3)n2)CC1,.,-6.6,-10.3,-0.4,9.6,55.6*
CCc1ccc(C2NC(=S)NC3=C2C(=O)N(c2ccccc2OC)C(c2ccc(CC)cc2)N3)cc1 (centres undefined),-3.6,100.5*,6.2,1.6,-2.1,.

# Screens from PubChem.
